This note sets out measurements from PubChem BioAssay AID504546 (Broad Institute, 2011).

Each structure is given as a SMILES string. Records with an inconclusive call do not appear. Active and inactive are the calls of the source.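 How the source made its calls: active means every repeat run fits a falling-signal curve with half-maximal potency within ten times top tested dose; inconclusive means runs disagree, or flat moderate drop, or poor fit; inactive means every run inactive, including signal moving upward.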

The assay is described as follows: ADP-Glo luciferase signal interference – biochemical, luminescence, cherry-picked samples, set 2, artefact control for CDK5 inhibitor project, dose response (AID 504546). The note with it: ADP-Glo detection reagent counter screen, 5 uM ADP; series mostly up to 30 µM.
On to `O=C(O)c1ccc(/C=N/Nc2ccc(C(F)(F)F)cn2)cc1`, for which the result was inactive.
On to `COc1cc(OC)c(C(=O)N2CCN(c3ccccn3)CC2)cc1OC`, for which the molecule was classed as inactive.
As for `ON=C1c2ccccc2-c2ccc(O)cc21`, the entry is “inactive”; as for `Cc1ccc(-n2nc(C)c3c2C(Br)C(C)(C)CC3=O)nc1` (stereo unspecified), “inactive”.
Turning to `CC(C)[C@H](CO)N(Cc1cccc(F)c1)c1nc(Nc2cccc(Cl)c2)c2ncn(C(C)C)c2n1`, the result was inactive.
For `O=C1NCCCc2c1oc1ccc(O)cc21` the value was “inactive”.
As for `COc1cc(/C=N/Nc2ccc(C(F)(F)F)cn2)ccc1O`, the molecule was called inactive.
As for `O=C(NNC(=O)c1ccccn1)c1ccc(OC(F)F)cc1`, the outcome was inactive.
For the molecule `Oc1ccc(/C=N/Nc2ccc(C(F)(F)F)cn2)c(O)c1`, the outcome was inactive.
In the case of `CCNc1nc(N)nc(-c2cc(Cl)ccc2O)n1`, the molecule was classed as inactive.
On to `COc1ccc(C(=O)c2sc(Nc3ccccc3)nc2N)cc1`, for which the outcome was inactive.
Consider `COc1cccc(OC)c1C(=O)N1CCN(c2ccccn2)CC1`, for which the outcome was inactive.
Consider `COc1ccc(C(=O)N2CCN(c3ccccn3)CC2)cc1`, for which the result was inactive.
As for `CCC(C)(C)C1CCc2[nH]nc(C(=O)NCCN3CCOCC3)c2C1` (stereo unspecified), the entry is “inactive”.
Consider `CCN1C(=O)/C(=C2/Sc3ccc(OC)cc3N2C)SC1=Nc1cccc(O)c1`, for which the molecule was classed as inactive.
Take `CCC(C)Oc1cc(-c2ccnc(Nc3cccc(Cl)c3)n2)ccn1` (stereo unspecified): the molecule was classed as inactive.
Take `Cc1cc(-c2nsc(=O)o2)c(S(C)(=O)=O)s1`: the outcome was inactive.
As for `O=C(c1ccc(F)cc1)c1cnc(Nc2ccccc2)s1`, the entry is “inactive”.
Turning to `COc1cc2c(ccc3cc(OC)c(OC)c(O)c32)cc1O`, the outcome was inactive.
`CNS(=O)(=O)c1ccc2c3c(cccc13)C(=O)N2`: the result was inactive.
In the case of `Cc1ncc(CO)c(/C=N/Nc2ccc(C(F)(F)F)cn2)c1O`, the molecule was classed as inactive.
For `COc1ccc2nc(C)cc(Nc3ccc(C)cc3)c2c1` the value was “inactive”; for `Cc1nn(-c2ccccn2)c2c1C(=O)CC(C)(C)C2Br` (stereo unspecified), “inactive”.
On to `CC(C)[C@H](CO)Nc1nc(Nc2ccc(Cl)c(C(=O)O)c2)c2ncn(C(C)C)c2n1`, for which the call was inactive.
As for `Clc1ccc(N/N=C/c2ccncc2)cc1Cl`, the entry is “inactive”.
As for `C=CCNc1nc(N)c(C(=O)c2ccc3c(c2)OCO3)s1`, the outcome was inactive.
As for `Clc1cnc(N/N=C/c2ccncc2)c(Cl)c1`, the call was inactive.
For `CC(C)(C)C(=O)c1sc(Nc2ccccc2)nc1N` the value was “inactive”; for `Oc1cc2c(cc1O)C1c3ccc(O)c(O)c3OCC1(O)C2` (stereo unspecified), “inactive”.
In the case of `Oc1ccc(/C=N/Nc2cccc(Cl)n2)c(O)c1`, the result was inactive.
On to `Oc1[nH]c2ccccc2c1C1=NCCCCC1`, for which the result was inactive.
For the molecule `Cc1nn(-c2nc3ccccc3[nH]2)c(=O)c2ccccc12`, the result was inactive.
In the case of `CC(C)n1cnc2c(Nc3ccc(F)c(Cl)c3)nc(NCCO)nc21`, the result was inactive.
As for `Oc1cccc(C=NNc2ccccn2)c1`, the entry is “inactive”; as for `COc1ccc2ccc3ccc(OC)c(OC(C)=O)c3c2c1`, “inactive”.
As for `O=C(c1ccc2c(c1)OCO2)N1CCN(c2ccccn2)CC1`, the result was inactive.
